Screens from PubChem BioAssay.
Shown are actives, neighbours in structure and some others; about 5.9% of the full set was active somewhere.
GALK inhibitor – galactokinase (human) inhibition; Potency, µM (top dose mostly 57.5 µM), inactives show top-dose activity change, negative = inhibition, most hits filed as inhibitors; Purified GALK, Kinase-Glo residual ATP luminescence; hit rate 0.007% among 270,000; further: potency means the concentration at half of the fitted maximal effect
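Kinase-Glo Plus luminescence measured ATP left after a 1 h room-temperature reaction. The reaction used 5 nM GALK, 100 uM galactose and 35 uM ATP at pH 8.0 (20 mM HEPES, 5 mM MgCl2, 60 mM NaCl, 1 mM DTT, 0.01% BSA).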
RORgamma inh – blocks mouse ROR gamma transcriptional activity. Drosophila S2 Gal4-RORgamma UAS-luciferase reporter, 20 h. Potency, µM (doses to about 53.6 µM), for inactives: top-dose activity change, negative = inhibition, hits mostly inhibitors. hit rate 5.4% among 310,000. AID 2551; further: potency means the concentration at half of the fitted maximal effect; nearly all actives have a fitted effect of over 60% in size
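In this cell-based reporter format, copper sulfate (700 uM final) drives Gal4–ROR gamma fusion expression from a metallothionein promoter in Drosophila Schneider cells; compounds preincubated 1 hr, reporter read after 20 hr at ambient temperature.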
FBPA coupling cs – coupling enzyme interference in Giardia aldolase counter-screen; coupling enzyme system counterscreen, AmpLite Red fluorescence; activity change, negative = inhibition, % at 58.2 µM, hits read low; hit rate 0.67% among 290,000; in the data active means activity change below about -30%
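Counterscreen lacking aldolase: glyceraldehyde-3-phosphate coupling-enzyme reagent preincubated 10 min at RT with compound (at 57.5 uM final), then substrate/coupling system with AmpLite Red added; fluorescence read at 525/598 nm after 20 min RT.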
VP16 counter – inhibits Gal4-VP16 luciferase reporter, ROR gamma counter-screen. Drosophila S2 Gal4-VP16 UAS-luciferase, luminescence, 20 h. Potency, µM (highest dose often 53.6 µM), for inactives: at the highest dose activity, negative = inhibition, actives largely listed as inhibitors. hit rate 3.5% among 310,000. AID 2546;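 further: Gal4-VP16 expression switched on by copper sulfate through the metallothionein promoter; potency means the concentration at half of the fitted maximal effect; nearly all actives have a fitted effect of over 50% in size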
TrxR1 inh – rat TrxR1 inhibition. O89049. recombinant rTrxR1, NADPH fluorescence consumption, selenite substrate. Potency, µM (highest dose often 114 µM), for inactives: top-dose activity change, negative = inhibition, actives largely listed as inhibitors. hit rate 1% among 390,000. AID 588453; further: potency means the concentration at half of the fitted maximal effect; nearly all actives have a fitted effect of over 65% in size
Target sequence (O89049 whole entry, looked up): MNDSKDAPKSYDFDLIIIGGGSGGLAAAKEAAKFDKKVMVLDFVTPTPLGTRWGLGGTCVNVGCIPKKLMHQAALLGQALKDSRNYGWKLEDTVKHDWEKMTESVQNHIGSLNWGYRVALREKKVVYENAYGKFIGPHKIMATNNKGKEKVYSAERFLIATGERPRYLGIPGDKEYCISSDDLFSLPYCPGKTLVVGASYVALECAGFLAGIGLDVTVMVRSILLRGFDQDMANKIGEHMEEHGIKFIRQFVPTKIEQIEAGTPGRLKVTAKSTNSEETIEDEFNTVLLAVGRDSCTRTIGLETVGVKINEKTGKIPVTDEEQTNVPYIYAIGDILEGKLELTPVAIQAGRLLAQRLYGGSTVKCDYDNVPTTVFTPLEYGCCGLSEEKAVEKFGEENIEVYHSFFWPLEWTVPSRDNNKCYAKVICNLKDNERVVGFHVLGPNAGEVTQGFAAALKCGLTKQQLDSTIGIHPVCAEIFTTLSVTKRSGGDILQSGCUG
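Rat TrxR1 (90 nM in the dispensed reagent) was pre-reduced with 400 uM NADPH for 5 min at room temperature, then incubated with compound for 15 min. After 400 uM selenite was added, NADPH fluorescence (Ex 340/Em 450 nm) was followed for 8 min.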
TrxR1 substrate – is turned over as a substrate by rat TrxR1; Potency, µM (top dose mostly 114 µM), inactives show at the highest dose activity change, negative = substrate turnover; purified TrxR1 substrate turnover, NADPH consumption readout; hit rate 0.01% among 390,000; AID 588456; further: potency means the concentration at half of the fitted maximal effect; nearly all actives have a fitted effect of over 50% in size
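Rat TrxR1, dispensed at 90 nM, was prereduced with 400 uM NADPH (final) for 5 min at ~22 deg C, then incubated with compound 15 min before 400 uM selenite. A first-read NADPH fluorescence drop versus no-compound background flagged substrates.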
The depositor's hits bear a star; ? = inconclusive; nt = not tested or not shown; [ ] = another dose, or the depositor's remark. Unless noted, the call rests on the fitted dose curve; in most records, active means well fitted curve in the direction sought with a large enough effect; inconclusive means small, poorly fitted or top-dose-only effect, or another doubt; inactive means no such curve, though single readings can be large; an effect the other way counts as inactive or inconclusive. On the % scale 0 is the no-effect control and ±100 the full control effect.

SMILES	GALK inhibitor	RORgamma inh	FBPA coupling cs	VP16 counter	TrxR1 inh	TrxR1 substrate
CC(C)N(Cc1ccccc1)C(=O)CN1c2cccc3cccc(c23)S1(=O)=O	nt	nt	nt	nt	35%	36%
COc1cc(C(=O)Oc2ccccc2/C=N/NC(=O)c2ccc(Cl)cc2Cl)cc(OC)c1OC	-2%	7.1µM*	0	11µM*	15%	3%
COc1cc(N=C2C(=O)N3c4c(cccc42)C(C)=CC3(C)C)cc(OC)c1	0%	-25%	-9	1%	5%	-5%
Clc1ccccc1Cn1c(/C=C/c2ccco2)nc2ccccc21	-2%	11µM*	0	?	50µM*	-1%
CCC(C)NC(=S)NNC(=O)c1ccncc1 (stereo not drawn)	-1%	3.2µM*	-4	13µM*	-17%	-5%
COCCCN1C(=O)c2ccc(C(=O)NCCc3ccccc3)cc2C1=O	nt	?	3	?	-4%[57.1 µM]	6%[57.1 µM]
CCc1ccc(NC(=O)CSc2nc(-c3ccccc3)no2)cc1	nt	nt	nt	nt	19%[57.1 µM]	-1%[57.1 µM]
CC1(C)CC(CCC(=O)NC(=S)Nc2ccccc2Cl)C(=O)O1 (stereo not drawn)	0%	18µM*	-2	?	-12%	-3%
CCN(CC)CCCN1C=C2C(=O)C(C)(OC(=O)CCC(=O)OC)C(=O)C(Br)=C2C=C1c1ccc(OC)cc1 (stereo not drawn)	nt	nt	-15	nt	-8%	-7%
C[C@H](O)[C@@H]1C(=O)N2CCc3ccc(N4CCOCC4)cc3[C@@H]2C[C@@H]1N(C)S(=O)(=O)c1ccccc1	nt	nt	nt	nt	1%	-2%
CSCCC(Nc1ccc(S(=O)(=O)N2CCOCC2)cc1[N+](=O)[O-])C(=O)OCC(=O)NCC(C)C (stereo not drawn)	-3%	12%	-4	-8%	1%	-6%
CC(C)C[C@H](NC(=O)c1nc[nH]c1C(=O)NCCCCCN)C(=O)OCc1ccccc1	nt	nt	nt	nt	19%	-1%
CCC(=O)Nc1ccccc1C(=O)OCC(=O)c1ccccc1	1%	10µM*	nt	-26%	4%	-3%
Cc1ccc(N=Cc2cccc(O)c2O)c(C)c1	-3%	10µM*	-28	?	32µM*	-8%
Cn1cccc1C(=O)Nc1nc(-c2ccccn2)cs1	0%	1.6µM*	-19	4µM*	-14%	-12%
COC(=O)c1c(-c2ccc(C)cc2)csc1NC(=S)NC(=O)c1cc(OC)cc(OC)c1	0%	2.8µM*	2	8.9µM*	-1%	-8%
CCN(CC)c1ccc(/C=N/NC(=S)NCc2ccco2)cc1	3%	1.8µM*	-1	3.2µM*	-24%	11%[57.1 µM]
COc1cc(O)cc2cc3c(c(O)c12)C(=O)CC(C)(O)O3 (stereo not drawn)	1%	-3%	-43*	9%	50%	-10%
C=C(C)c1ccc(C(C)(C)NC(=O)N(Cc2ccccc2)Cc2ccco2)cc1	2%	?	1	-18%	15%	5%
CC(C)C(C)(C#N)NC(=O)CSc1nc2scc(-c3ccc(F)cc3)c2c(=O)n1Cc1ccccc1 (stereo not drawn)	2%	18µM*	-4	?	-18%	-5%
O=C(NCc1cccnc1)/C(=C/c1ccc(-c2cccc(C(F)(F)F)c2)o1)NC(=O)c1ccccc1	-6%	?	-3	-14%	3%	-8%
O=C(NC1CCCCC1)NC1(C(=O)N2CCN3CCCC3C2)CCCCC1 (stereo not drawn)	0%	-29%	1	2%	-17%	-9%
CCOC(=O)C1=C(NC(=S)NC(=O)c2ccccc2)c2ccccc2CC1C(C)C (stereo not drawn)	0%	4µM*	-1	3%[0.365 µM]	-32%	-13%
O=c1c(N2CCOCC2)nsnc1N1CCOCC1	3%	0%	-54*	-2%	15%[57.1 µM]	1%[57.1 µM]
Cc1ccc(OCc2nnc(SCC(=O)O)n2-c2ccccc2)cc1	nt	nt	nt	nt	11%[57.1 µM]	-2%[57.1 µM]
SMILES	GALK inhibitor	RORgamma inh	FBPA coupling cs	VP16 counter	TrxR1 inh	TrxR1 substrate
COc1cccc(-c2csc(N3CCN(C(=S)Nc4ccccc4Cl)CC3)n2)c1	-4%	11µM*	-5	?	7%	5%
CCn1c2ccc(C)cc2c2nc3cc(C(=O)O)ccc3nc21	-3%	19%	-2	?	-16%	-1%
Cc1ccc(NC(=O)CN(C)C(=O)Cc2ccc3c(c2)CCC3)cc1	nt	nt	nt	nt	-5%	-4%
C/C(=N/OC(=O)c1ccccc1Br)c1ccc(C)cc1	-1%	16%	2	6%	21%[57.1 µM]	-2%[57.1 µM]
CCOc1ccc(-c2nnc(SCC(=O)NCc3ccc(Cl)cc3)o2)cc1	nt	nt	nt	nt	50µM*	-2%
Cc1cc(C(=O)NNC(=O)c2ccc(Cl)cc2)c2ccccc2n1	nt	nt	nt	nt	0%	-6%
Cc1ccc(CC2S/C(=N/N=C/c3ccco3)NC2=O)cc1 (stereo not drawn)	4%	1.4µM*	4	11µM*	24%[57.1 µM]	3%[57.1 µM]
COc1cccc(C2=NOC(C(=O)Nc3ccc(C(C)=O)cc3)C2)c1 (stereo not drawn)	4%	11%	-3	-15%	4%	-7%
CCc1ccc(C(=O)NC(=S)Nc2ccc(N3CCOCC3)cc2)cc1	-1%	5µM*	-4	18µM*	?	-2%
CCOC(=O)N/N=C\c1cccc(OC)c1OC/C=C/c1ccccc1	1%	3%	-5	-9%	6%	-1%
CCOC(=O)CNC(=O)c1sc(NC(=O)c2cccc(F)c2)nc1C	-2%	-2%	1	0%	8%	-5%
COc1ccccc1C(CNC(=O)c1cccc(S(=O)(=O)N2c3ccccc3CC2C)c1)N(C)C (stereo not drawn)	nt	nt	nt	nt	9%	10%
COCc1cc(=O)n2[nH]c(-c3ccccc3)cc2n1	2%	23%	-4	2%	13%[57.1 µM]	31%[57.1 µM]
CCCc1cc(=O)oc2c(CN3CCN(C)CC3)c(O)ccc12	4%	8%	-1	-1%	79µM*	869%
Cc1nnc(NC(=O)C23CC4CC(C)(CC(C)(C4)C2)C3)s1	nt	nt	nt	nt	8%	-1%
O=C(NCCc1ccccc1F)c1ccc2c(c1)OCCO2	10%	0.63µM*	-3	0.79µM*	5%	-2%
COc1ccc2c(c1)CC/C(=C\Nc1ccc3c(c1)OCO3)C2=O	-1%	?	-49*	3%	-32%	-1%
CC1(C)CC(=O)C2=C(C1)OC(N)=C(C#N)C2C#Cc1ccccc1 (stereo not drawn)	3%	16%	0	-8%	2.5µM*	-3%
CCc1nnc(NC(=O)CSc2sc3c(O)cc(=O)[nH]c3c2C#N)s1	-8%	4%	-2	9%	-21%	1%
Cc1ccc2sc(N(CCCN(C)C)C(=O)CCS(=O)(=O)c3ccccc3)nc2c1C	-3%	?	0	?	18µM*	3%
COc1cc2c(cc1OC)C1Cc3ccc(OC)c(OC)c3C[N+]1([O-])CC2 (stereo not drawn)	-1%	-22%	-2	-16%	-4%	-3%
